This is part of a sample that, as a whole, favours compounds with a hit. Of some 83,000 tested, about 20% had one in any assay.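 Step 1: grow cells in 96-well plates. Step 2: add test compound at a single concentration. Step 3: incubate 48 h. Step 4: record percent growth.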 A number with no mark means an inactive call. Activity calls are given as the source filed them. How the source made its calls: active means growth percent below 10; inactive means the rest.
Test system: T-47D breast
Experiment: NCI-60 one-dose screen, 48 h (100 = growth as untreated, 0 = no growth, -100 = all killed)
Settings: 10 µM unless noted

Compound	growth
COC(=O)c1c(C)nc(C)c2c1C(=O)C=C(NCc1ccccc1)C2=O	82.2%
C=C(C)[C@@H]1CC[C@]2(COC3CCCCO3)CC[C@]3(C)[C@H](CC[C@@H]4[C@@]5(C)C=C(C=O)C(=O)C(C)(C)[C@@H]5CC[C@]43C)[C@@H]12 (stereo partly specified)	-48.9% (active)
CCOc1ncc([N+](=O)[O-])c(OCC)n1	106%
c1ccc(-c2c(-c3ccccc3)[n+](Cc3ccc4ccccc4c3)cn2Cc2ccc3ccccc3c2)cc1	-74.3% (active)
Cn1cc(-c2csc(-c3cn(CCCN4CCOCC4)c4ccc(F)cc34)n2)c2cccnc21	41.1%
COC(=O)c1sccc1-c1cc(O)c(C(=O)Nc2ccccc2)s1	67.5%
CCCCCc1ccc(S(=O)(=O)Nc2ccc3nc(N)oc3c2)cc1	36.1%
COc1ccc2c(O)c(/C=C3\N=Nc4ncccc43)oc2c1C[C@@H]1CCNC[C@H]1F	29.7%
CCN(CC)CCCC(Cc1ccccc1)Nc1c2ccc(Cl)cc2nc2ccc(OC)cc12 (stereo unspecified)	-6.99% (active)
CNCC[C@H](Oc1cccc2ccccc12)c1cccs1	99.9%
CCOC(=O)c1cnn(CC(C)O)c1NC(=O)NCc1cccc(F)c1 (stereo unspecified)	100%
N#Cc1ccc(/C=C/c2cn(-c3ccccc3)nc2-c2cccc([N+](=O)[O-])c2)cc1	75%
O=C(/C=C/c1ccco1)Nc1ncc(Cc2cc(Cl)ccc2Cl)s1	37.4%
CCOC(=O)c1nnn(Cc2cc(=O)oc3ccc(O)cc23)c1C	98%
CC1(C)CC[C@]23CC[C@]4(C)[C@H](CC[C@@H]5[C@@]6(C)C/C(=C/O)C(=O)C(C)(C)[C@@H]6CC[C@]54C)[C@H]2[C@H]1OC3	114%
COC(=O)c1nc(-c2ccccc2)oc1S(=O)(=O)N1CCCC(C)C1 (stereo unspecified)	69.2%

Compound	growth
Cc1ccc2c(/C=C/C(=O)c3cc(CN4CCOCC4)c(O)c4nc(C)ccc34)cc(CN3CCOCC3)c(O)c2n1	9.26% (active)
CCN1C(=O)N(CC)C2C1NN=c1s/c(=C\c3ccc(OC)cc3)c(=O)n12 (stereo unspecified)	57.3%
COc1ccc(C/C(C)=C(\c2ccc(Cl)cc2)c2ccc(OCCN3CCCC3)cc2)cc1	56.6%
CCN(CC)CCOc1ccc(Nc2ncc3cc(-c4c(Cl)cccc4Cl)c(=O)n(CCOC)c3n2)cc1	29.4%
O=C(O)c1cn(C2CC2)c2cc(N3CCN(C(=O)N4CCOCC4)CC3)c(F)cc2c1=O	110%
c1cc(OCCN2CCCCCC2)ccc1CNc1ccc2nc(CCC3CCCCC3)[nH]c2c1	31.6%
COc1ccc(C/C(C)=C(\c2ccc(Cl)cc2)c2ccc(OCCCN(C)C)cc2)cc1	62.1%
Cc1ccc(S(=O)(=O)c2nc(-c3ccccc3)oc2SCC(N)=O)cc1	76.3%
CCCCn1c(NC(C)=O)c(S(=O)(=O)c2ccccc2)c2nc3ccccc3nc21	79.9%
Cc1ccc(Cc2cnc(NC(=O)/C=C/c3ccc(C)o3)s2)cc1	35.5%
CCN(CC)CCOc1ccc(C(=O)/C=C\c2ccc(Cl)cc2Cl)cc1	29.9%
CCOC(=O)C1=C(CC(O)c2ccc(OC)cc2OC)NC(=O)NC1c1ccccc1 (stereo unspecified)	110%
COc1ccc2c(c1)CC[C@@H]1[C@@H]2CC[C@]2(C)c3c(cc(C#N)c4c3sc3ccccc34)C[C@@H]12	102%
Cc1sc2nc(NCCN)[nH]c(=O)c2c1C	95%
COc1cc(-c2ccc(-c3ccc(C(=N)N)cc3)s2)cc(OC)c1OC	55.2%

Test system: BT-549 breast
Experiment: as above
Settings: 10 µM unless noted

Compound	growth
COC(=O)c1c(C)nc(C)c2c1C(=O)C=C(NCc1ccccc1)C2=O	90%
COc1ccc2[nH]cc(-c3nonc3-c3c[nH]c4ccc(Br)cc34)c2c1	74.9%
C=C(C)[C@@H]1CC[C@]2(COC3CCCCO3)CC[C@]3(C)[C@H](CC[C@@H]4[C@@]5(C)C=C(C=O)C(=O)C(C)(C)[C@@H]5CC[C@]43C)[C@@H]12 (stereo partly specified)	-58.5% (active)
CCOc1ncc([N+](=O)[O-])c(OCC)n1	105%
c1ccc(-c2c(-c3ccccc3)[n+](Cc3ccc4ccccc4c3)cn2Cc2ccc3ccccc3c2)cc1	-82% (active)
Cn1cc(-c2csc(-c3cn(CCCN4CCOCC4)c4ccc(F)cc34)n2)c2cccnc21	71.6%
Cc1cn(C)cn1	101%
COC(=O)c1sccc1-c1cc(O)c(C(=O)Nc2ccccc2)s1	116%
CCCCCc1ccc(S(=O)(=O)Nc2ccc3nc(N)oc3c2)cc1	61.9%
COc1ccc2c(O)c(/C=C3\N=Nc4ncccc43)oc2c1C[C@@H]1CCNC[C@H]1F	-43.2% (active)
CCN(CC)CCCC(Cc1ccccc1)Nc1c2ccc(Cl)cc2nc2ccc(OC)cc12 (stereo unspecified)	53.3%
CNCC[C@H](Oc1cccc2ccccc12)c1cccs1	94.2%
CCOC(=O)c1cnn(CC(C)O)c1NC(=O)NCc1cccc(F)c1 (stereo unspecified)	101%
N#Cc1ccc(/C=C/c2cn(-c3ccccc3)nc2-c2cccc([N+](=O)[O-])c2)cc1	40.5%
O=C(/C=C/c1ccco1)Nc1ncc(Cc2cc(Cl)ccc2Cl)s1	17.1%
CCOC(=O)c1nnn(Cc2cc(=O)oc3ccc(O)cc23)c1C	110%
CC1(C)CC[C@]23CC[C@]4(C)[C@H](CC[C@@H]5[C@@]6(C)C/C(=C/O)C(=O)C(C)(C)[C@@H]6CC[C@]54C)[C@H]2[C@H]1OC3	111%
COC(=O)c1nc(-c2ccccc2)oc1S(=O)(=O)N1CCCC(C)C1 (stereo unspecified)	75%
Cc1ccc2c(/C=C/C(=O)c3cc(CN4CCOCC4)c(O)c4nc(C)ccc34)cc(CN3CCOCC3)c(O)c2n1	12.8%
CCN1C(=O)N(CC)C2C1NN=c1s/c(=C\c3ccc(OC)cc3)c(=O)n12 (stereo unspecified)	9.76% (active)

Compound	growth
COc1ccc(C/C(C)=C(\c2ccc(Cl)cc2)c2ccc(OCCN3CCCC3)cc2)cc1	85.5%
CCN(CC)CCOc1ccc(Nc2ncc3cc(-c4c(Cl)cccc4Cl)c(=O)n(CCOC)c3n2)cc1	-15.1% (active)
O=C(O)c1cn(C2CC2)c2cc(N3CCN(C(=O)N4CCOCC4)CC3)c(F)cc2c1=O	95.7%
Clc1ccc(-c2nc(C(Cl)Cl)nc3cc(-c4ccccc4)nn23)cc1	89%
c1cc(OCCN2CCCCCC2)ccc1CNc1ccc2nc(CCC3CCCCC3)[nH]c2c1	76.5%
CN(C)CCCC1(c2ccc(F)cc2)OCc2cc(-c3csc4ccccc34)ccc21 (stereo unspecified)	84.2%
C(=C(\C1=NCCN1)n1ccc2ccccc21)/c1ccccc1	107%
COc1ccc(C/C(C)=C(\c2ccc(Cl)cc2)c2ccc(OCCCN(C)C)cc2)cc1	91.3%
Cc1ccc(S(=O)(=O)c2nc(-c3ccccc3)oc2SCC(N)=O)cc1	106%
CCCCn1c(NC(C)=O)c(S(=O)(=O)c2ccccc2)c2nc3ccccc3nc21	103%
Cc1ccc(Cc2cnc(NC(=O)/C=C/c3ccc(C)o3)s2)cc1	72.3%
CCN(CC)CCOc1ccc(C(=O)/C=C\c2ccc(Cl)cc2Cl)cc1	31.6%
O=C(/C=C/C12c3ccccc3C(c3ccccc31)C1C(=O)NC(=O)C12)c1ccco1 (stereo unspecified)	19.3%
CCOC(=O)C1=C(CC(O)c2ccc(OC)cc2OC)NC(=O)NC1c1ccccc1 (stereo unspecified)	102%
COc1ccc2c(c1)CC[C@@H]1[C@@H]2CC[C@]2(C)c3c(cc(C#N)c4c3sc3ccccc34)C[C@@H]12	114%
COc1ccc(-c2cn(Cc3cc4ccccc4s3)nn2)cc1OCCN1CCCCC1	74.8%
Cc1ncc(C(=O)Nc2ccc(CN3CCN(C)CC3)c(C(F)(F)F)c2)cc1C#Cc1cnc(N)c2ccc(C#N)cc12	43.5%
Cc1sc2nc(NCCN)[nH]c(=O)c2c1C	94.3%
C#CCOc1cccc(Nc2ncnc3cc(NC(=O)CCl)ccc23)c1	-55.4% (active)
COc1cc(-c2ccc(-c3ccc(C(=N)N)cc3)s2)cc(OC)c1OC	86.3%

Source: PubChem BioAssay (NCI)
